Source: PubChem (several laboratories)
UBC9 SUMO inh = inhibitors of in vitro SUMOylation cascade, primary screen, biochemical, HTRF, uHTS | SUMO-conjugating enzyme UBC9 (Homo sapiens), P63279 | HTRF SUMOylation assay, SAE1/SAE2 + UBC9 | inhibition, % at 35 µM | 0.36% of 290,000 active | AID 2006, 2009; in the data active = inhibition above about 50%, passing the limit was not always enough; inconclusive = no clear call, values can overlap the other calls
PHOSPHO1 block = PubChem AID 1565. Phosphoethanolamine/phosphocholine phosphatase (Homo sapiens), Q8TCT1. recombinant PHOSPHO1, absorbance phosphatase assay. inhibition, % at 13.3 µM. 1.1% of 290,000 active; in the data active = inhibition above about 60%
PfM18AAP inh = PfM18AAP inhibitors, malaria aminopeptidase, primary screen, biochemical, QFRET, recombinant enzyme. M18 aspartyl aminopeptidase (Plasmodium falciparum 3D7). H-Glu-NHMec fluorogenic cleavage. inhibition, % at 7.35 µM. 1.2% of 290,000 active. AID 1822, 2009;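 active = inhibition above the campaign mean inhibition over all tested compounds plus 3 SD, cut at about 28% in these data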;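 note: 0% = plate median of test compound wells and 100% = 2 mM ZnCl2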
G6PDH counter = L. mesenteroides G6PDH inhibitors, counter-screen for G6PDH-coupled screening assays, biochemical, Leuconostoc mesenteroides enzyme; glucose-6-phosphate dehydrogenase [Leuconostoc mesenteroides]; Purified L. mesenteroides G6PDH, diaphorase/resazurin coupled fluorescence, 45 min; 0.12% of 200,000 active; inhibition, % at 5 µM; in the data active = inhibition above about 50%
p97 inhibitor = inhibitors of human p97 ATPase, primary screen, biochemical | inhibition, % at 8 µM | recombinant p97 ATPase, Kinase-Glo ATP luminescence, 3 h | AID 1481, 2009 | 0.42% of 220,000 active; in the data active = inhibition above about 15%;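 note: 0% = DMSO vehicle and 100% = wells lacking enzyme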
HDAC3 inhib = HDAC3 deacetylase inhibitors, primary screen, biochemical, fluorescence, cell-free homogeneous | recombinant HDAC3, fluorogenic peptide/trypsin coupled | inhibition, % at 8.3 µM | 0.15% of 320,000 active | AID 2718, 2010; in the data active = inhibition above about 26%, passing the limit was not always enough; inconclusive = no clear call, values can overlap the other calls
Target sequence (O15379 whole entry, looked up): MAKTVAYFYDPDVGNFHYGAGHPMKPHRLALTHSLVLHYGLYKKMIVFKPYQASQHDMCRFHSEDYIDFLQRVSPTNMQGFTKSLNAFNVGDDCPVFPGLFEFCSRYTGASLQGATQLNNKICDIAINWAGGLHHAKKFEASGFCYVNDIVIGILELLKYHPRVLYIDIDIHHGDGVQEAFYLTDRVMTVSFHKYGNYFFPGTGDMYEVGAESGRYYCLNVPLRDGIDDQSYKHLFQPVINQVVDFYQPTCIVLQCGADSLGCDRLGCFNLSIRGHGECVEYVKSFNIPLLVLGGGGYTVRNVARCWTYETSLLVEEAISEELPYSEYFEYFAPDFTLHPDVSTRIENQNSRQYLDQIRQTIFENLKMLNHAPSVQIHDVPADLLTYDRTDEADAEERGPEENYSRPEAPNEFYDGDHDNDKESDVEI
* marks the source's active call; other numbers are inactive results; ? = inconclusive; . = not tested or not shown. Compounds with a hit are over-represented: about 2.5% of the library has one in this group of screens.

SMILES	UBC9 SUMO inh	PHOSPHO1 block	PfM18AAP inh	G6PDH counter	p97 inhibitor	HDAC3 inhib
COc1c(O)cc2oc(-c3ccc(O)cc3)cc(=O)c2c1O	0	13	.	.	.	-4
O=C(CSc1nc2ccc(S(=O)(=O)N3CCOCC3)cc2[nH]1)N1CCOCC1	-4	67*	-18	3	-4	0
Cc1cc(OC(C)C(=O)N2C[C@H]3C[C@@H](C2)c2cccc(=O)n2C3)c2c(C)c(C)c(=O)oc2c1 (some centres not stated)	20	29	-11	.	.	-5
CCC(=O)NNc1nc2c(F)cccc2s1	6	34	31*	0	1	-1
O=S(=O)(c1ccccc1)N1N=C(c2ccccc2)CC1c1ccccc1F (configuration not stated)	-14	35	2	.	.	-6
Cn1cc(P(=S)(N2CCOCC2)N2CCOCC2)cc1P(=O)(N1CCOCC1)N1CCOCC1	-29	-35	23	4	-3	0
COc1ccccc1Nc1nc2ccc(C)cc2n2cnnc12	23	26	7	.	.	11
CC(=O)Oc1cccc(N2C(=O)c3ccc(C(=O)O)cc3C2=O)c1	19	9	-4	10	-4	3
COc1ccc(C2=Nn3c(nnc3-c3ccco3)SC2)cc1	6	35	-4	3	0	12
CCN(CC(=O)Nc1c(F)cccc1F)C(=O)c1cnccn1	.	.	.	.	.	1
CC(C)(C)c1ccc(C(=O)NCC(=O)OCC(=O)Nc2nc(-c3ccc(F)cc3)cs2)cc1	-24	62*	1	2	3	-5
O=C(CNC(=O)c1ccco1)NCC(=O)OCc1ccc(Cl)cc1Cl	-4	22	6	.	.	-2
Cn1cccc1Cc1nnc(SCC(=O)N2CCN(c3ccccc3)CC2)n1-c1ccc(F)cc1	31	70*	5	7	-3	4
CC(C)(C)n1nc2c(c1NC(=O)c1cccc(Cl)c1)CS(=O)(=O)C2	-7	65*	5	.	.	-1
CN(C(=O)c1ccccc1C(=O)OCC(=O)Nc1ccccc1)c1ccccc1	.	.	.	.	.	-2
N=C(N)c1ccc(/C=C/c2ccc(C(=N)N)cc2O)cc1	36	33	-15	.	5	50*
COc1ccc2c(CCNC(=O)Nc3ccccc3)c[nH]c2c1	-12	63*	-2	10	2	-2
CCc1nc(SCC(=O)c2ccc3c(c2)OCCO3)c2ccccc2n1	-9	2	7	-44	1	34*
O=C1C=C(Nc2ccccc2O)c2ccccc2C1=O	28	29	19	56*	4	-1
C[C@@H]1O[C@@H](OC[C@H]2O[C@@H](Oc3c(-c4ccc(O)c(O)c4)oc4cc(O)cc(O)c4c3=O)[C@H](O)[C@@H](O)[C@@H]2O)[C@H](O)[C@H](O)[C@H]1O	7	-4	64*	37	8	4
O=C(N/N=C/c1ccccc1)c1ccc(CN2C(=O)c3cccc4cccc2c34)cc1	50*	7	2	-1	8	-3
Cc1ccsc1C1C=C(c2cccc(Br)c2)Nc2ncnn21 (configuration not stated)	11	62*	9	0	-6	-7
Cc1ccc(C(=O)NC(=C(Cl)Cl)S(=O)(=O)c2ccc(C)cc2)cc1	12	-12	1	-4	11	-5
COc1ccc(N2CCN(C(CNC(=O)C(C)C)c3ccc4c(c3)OCO4)CC2)cc1 (configuration not stated)	14	22	-3	.	.	-1
c1coc(-c2nnc3sc(C4CCCCC4)nn23)c1	18	72*	8	14	1	1
O=C(NC1CCCCC1)C(c1cccs1)N(C(=O)C(F)(F)F)c1ccccc1 (configuration not stated)	1	-1	-1	5	2	8
CC(N=Cc1cc([N+](=O)[O-])ccc1O)c1ccccc1 (configuration not stated)	21	-10	9	7	2	.
